Source: the supplement of paper PMC11732987, “Enantioselective OTUD7B fragment discovery through chemoproteomics screening and high-throughput optimisation” (Communications Chemistry, 2025)

Tests used:
Assay in all cases: log2 ratio of Biotin-Ahx-Ub-VS probe labelling (fragment/DMSO); higher = less target engagement (more negative = stronger competition), active = hit call of the paper (q ≤ 0.05, log2 ratio ≤ -1)
Conditions in all cases: compound concentration: 200 uM; treatment time: 3 h
USP42 = biological target: T1, USP42 (UniProt Q9H9J4)
T1 sequence (whole entry): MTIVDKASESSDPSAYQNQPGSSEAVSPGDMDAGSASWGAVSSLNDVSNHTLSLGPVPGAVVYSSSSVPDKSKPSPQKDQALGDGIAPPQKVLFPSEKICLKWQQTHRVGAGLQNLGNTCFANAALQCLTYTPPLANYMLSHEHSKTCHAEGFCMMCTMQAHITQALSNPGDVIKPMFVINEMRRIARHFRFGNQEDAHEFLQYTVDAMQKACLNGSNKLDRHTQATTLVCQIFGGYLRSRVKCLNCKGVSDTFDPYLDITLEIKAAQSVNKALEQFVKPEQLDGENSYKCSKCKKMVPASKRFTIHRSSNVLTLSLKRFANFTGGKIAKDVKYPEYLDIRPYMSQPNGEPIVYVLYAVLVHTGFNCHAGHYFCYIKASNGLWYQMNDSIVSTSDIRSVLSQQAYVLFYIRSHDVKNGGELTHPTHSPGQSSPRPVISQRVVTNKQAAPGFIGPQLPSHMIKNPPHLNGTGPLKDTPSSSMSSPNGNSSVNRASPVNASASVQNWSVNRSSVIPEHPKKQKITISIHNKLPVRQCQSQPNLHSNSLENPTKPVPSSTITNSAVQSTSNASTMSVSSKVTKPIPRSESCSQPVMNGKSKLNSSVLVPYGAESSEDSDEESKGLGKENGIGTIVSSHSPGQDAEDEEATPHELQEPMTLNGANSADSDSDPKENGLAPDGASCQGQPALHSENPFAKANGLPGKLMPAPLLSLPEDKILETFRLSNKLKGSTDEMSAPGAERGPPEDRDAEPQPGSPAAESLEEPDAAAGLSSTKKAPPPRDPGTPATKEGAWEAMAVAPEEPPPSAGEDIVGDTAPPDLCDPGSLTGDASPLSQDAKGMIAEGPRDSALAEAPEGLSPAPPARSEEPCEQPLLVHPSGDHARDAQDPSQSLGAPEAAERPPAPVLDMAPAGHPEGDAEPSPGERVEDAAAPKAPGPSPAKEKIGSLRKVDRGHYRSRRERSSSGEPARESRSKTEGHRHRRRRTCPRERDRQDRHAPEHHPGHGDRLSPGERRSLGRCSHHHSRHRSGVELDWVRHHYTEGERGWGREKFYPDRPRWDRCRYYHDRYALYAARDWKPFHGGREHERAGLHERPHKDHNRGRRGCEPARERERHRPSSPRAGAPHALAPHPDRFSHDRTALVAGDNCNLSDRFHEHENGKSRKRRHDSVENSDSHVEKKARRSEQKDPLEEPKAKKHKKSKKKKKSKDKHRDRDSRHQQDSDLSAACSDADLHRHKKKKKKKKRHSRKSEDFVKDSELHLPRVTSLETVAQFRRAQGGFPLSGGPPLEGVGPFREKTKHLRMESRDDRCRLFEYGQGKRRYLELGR
Method in brief: (§1)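 Using Biotin-Ahx-Ub-VS at 0.5 µM final for 1 h, DUBs were labelled in HEK293T lysate (495 µg per sample) that had first been treated in triplicate with fragment at 200 µM or vehicle for 3 h. NeutrAvidin enrichment, LysC and trypsin digestion and diaPASEF LC-MS/MS followed. Spectronaut label-free quantities were global-median-normalised. Values are average log2 fragment/vehicle ratios by unpaired t-test, using proteins with ≥2 unique peptides.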

USP46 = USP46 (UniProt P62068)
Method in brief: as §1

USP47 = biological target: T2, USP47 (UniProt Q96K76)
T2 sequence (whole entry): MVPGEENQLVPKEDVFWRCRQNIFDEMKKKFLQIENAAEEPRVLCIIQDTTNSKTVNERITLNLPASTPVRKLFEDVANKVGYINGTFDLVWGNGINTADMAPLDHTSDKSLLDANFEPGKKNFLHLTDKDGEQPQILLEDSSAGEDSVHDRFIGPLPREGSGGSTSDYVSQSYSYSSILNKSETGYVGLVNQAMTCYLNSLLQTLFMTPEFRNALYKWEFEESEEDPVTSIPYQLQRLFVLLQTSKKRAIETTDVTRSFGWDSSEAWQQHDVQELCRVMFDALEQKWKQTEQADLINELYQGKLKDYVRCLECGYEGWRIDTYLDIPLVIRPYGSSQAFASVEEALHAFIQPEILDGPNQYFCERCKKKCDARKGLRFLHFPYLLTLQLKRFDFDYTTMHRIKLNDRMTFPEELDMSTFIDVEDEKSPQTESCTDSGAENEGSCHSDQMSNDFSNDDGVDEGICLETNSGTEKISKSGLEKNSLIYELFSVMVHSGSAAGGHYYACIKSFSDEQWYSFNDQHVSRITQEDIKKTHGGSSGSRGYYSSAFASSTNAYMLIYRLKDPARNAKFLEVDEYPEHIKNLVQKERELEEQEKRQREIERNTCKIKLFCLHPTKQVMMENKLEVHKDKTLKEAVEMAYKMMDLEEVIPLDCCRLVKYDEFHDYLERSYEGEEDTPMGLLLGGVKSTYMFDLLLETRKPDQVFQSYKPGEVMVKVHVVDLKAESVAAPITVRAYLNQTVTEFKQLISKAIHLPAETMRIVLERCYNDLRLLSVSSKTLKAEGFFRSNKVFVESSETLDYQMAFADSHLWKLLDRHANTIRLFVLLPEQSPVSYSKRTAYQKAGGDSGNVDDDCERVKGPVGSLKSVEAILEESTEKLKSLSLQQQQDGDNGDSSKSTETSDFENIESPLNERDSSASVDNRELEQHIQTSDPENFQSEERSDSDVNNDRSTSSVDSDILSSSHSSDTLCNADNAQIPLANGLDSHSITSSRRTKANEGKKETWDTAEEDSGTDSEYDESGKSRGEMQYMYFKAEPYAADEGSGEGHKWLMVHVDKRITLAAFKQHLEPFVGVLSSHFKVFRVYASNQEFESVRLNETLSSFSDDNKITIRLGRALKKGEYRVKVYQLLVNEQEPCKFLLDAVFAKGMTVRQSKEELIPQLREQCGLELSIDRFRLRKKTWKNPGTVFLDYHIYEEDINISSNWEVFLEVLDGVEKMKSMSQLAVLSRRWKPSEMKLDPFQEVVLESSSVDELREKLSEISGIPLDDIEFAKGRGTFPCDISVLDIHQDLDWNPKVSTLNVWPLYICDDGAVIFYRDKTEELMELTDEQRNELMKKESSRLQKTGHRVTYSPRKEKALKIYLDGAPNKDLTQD
Method in brief: as §1

USP48 = biological target: T3, USP48 (UniProt Q86UV5)
T3 sequence (whole entry): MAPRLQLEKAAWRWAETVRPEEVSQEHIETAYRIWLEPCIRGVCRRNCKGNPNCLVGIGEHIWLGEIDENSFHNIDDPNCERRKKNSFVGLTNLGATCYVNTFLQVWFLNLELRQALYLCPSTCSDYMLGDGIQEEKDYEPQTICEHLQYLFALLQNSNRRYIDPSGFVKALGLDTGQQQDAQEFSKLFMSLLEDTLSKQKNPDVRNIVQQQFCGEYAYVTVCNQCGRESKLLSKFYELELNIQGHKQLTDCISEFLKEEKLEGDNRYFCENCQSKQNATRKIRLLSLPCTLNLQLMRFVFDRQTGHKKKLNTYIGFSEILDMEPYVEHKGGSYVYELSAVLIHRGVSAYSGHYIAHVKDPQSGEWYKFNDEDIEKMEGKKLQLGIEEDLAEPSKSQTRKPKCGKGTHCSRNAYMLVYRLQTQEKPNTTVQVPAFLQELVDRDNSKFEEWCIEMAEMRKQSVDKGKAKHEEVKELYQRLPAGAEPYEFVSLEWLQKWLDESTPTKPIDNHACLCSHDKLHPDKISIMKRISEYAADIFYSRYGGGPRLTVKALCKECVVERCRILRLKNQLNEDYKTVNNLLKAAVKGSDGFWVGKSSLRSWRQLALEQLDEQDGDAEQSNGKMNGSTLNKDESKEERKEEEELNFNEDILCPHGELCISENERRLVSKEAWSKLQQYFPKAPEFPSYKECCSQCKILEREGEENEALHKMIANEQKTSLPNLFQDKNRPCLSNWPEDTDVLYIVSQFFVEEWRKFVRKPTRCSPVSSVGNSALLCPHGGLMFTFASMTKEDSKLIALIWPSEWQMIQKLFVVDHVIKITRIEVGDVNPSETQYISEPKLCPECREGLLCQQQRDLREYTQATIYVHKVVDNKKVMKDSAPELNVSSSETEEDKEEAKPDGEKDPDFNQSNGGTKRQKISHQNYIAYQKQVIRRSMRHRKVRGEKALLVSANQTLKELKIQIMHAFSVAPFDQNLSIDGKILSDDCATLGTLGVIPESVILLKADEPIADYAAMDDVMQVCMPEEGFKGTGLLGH
Method in brief: as §1

USP5 = biological target: T4, USP5 (UniProt P45974)
T4 sequence (whole entry): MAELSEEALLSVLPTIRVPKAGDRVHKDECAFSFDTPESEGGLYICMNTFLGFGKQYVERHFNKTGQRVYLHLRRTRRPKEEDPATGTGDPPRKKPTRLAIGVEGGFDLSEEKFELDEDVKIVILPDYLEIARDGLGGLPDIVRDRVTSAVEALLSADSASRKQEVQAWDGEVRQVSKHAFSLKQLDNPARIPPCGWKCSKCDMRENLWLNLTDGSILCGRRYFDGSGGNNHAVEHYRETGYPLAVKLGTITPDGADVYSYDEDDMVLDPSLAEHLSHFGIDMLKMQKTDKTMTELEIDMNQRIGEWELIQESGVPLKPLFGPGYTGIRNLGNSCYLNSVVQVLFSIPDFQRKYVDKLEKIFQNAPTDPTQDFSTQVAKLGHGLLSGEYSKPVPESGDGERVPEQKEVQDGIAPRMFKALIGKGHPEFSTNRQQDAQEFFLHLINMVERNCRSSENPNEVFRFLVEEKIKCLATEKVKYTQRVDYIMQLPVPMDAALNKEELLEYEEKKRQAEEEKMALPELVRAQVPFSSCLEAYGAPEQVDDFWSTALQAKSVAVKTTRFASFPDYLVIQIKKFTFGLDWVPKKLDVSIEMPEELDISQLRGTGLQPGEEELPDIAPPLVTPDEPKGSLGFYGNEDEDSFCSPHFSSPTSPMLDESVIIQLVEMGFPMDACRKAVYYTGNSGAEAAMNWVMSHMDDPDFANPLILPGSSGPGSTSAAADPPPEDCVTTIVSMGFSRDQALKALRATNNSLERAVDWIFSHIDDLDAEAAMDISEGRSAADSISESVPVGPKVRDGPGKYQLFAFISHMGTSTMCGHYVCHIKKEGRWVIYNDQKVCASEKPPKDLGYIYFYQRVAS
Method in brief: as §1

USP54 = USP54 (UniProt Q70EL1)
Method in brief: as §1

USP7 = USP7 (UniProt Q93009)
Method in brief: as §1

USP8 = biological target: T5, USP8 (UniProt P40818)
T5 sequence (whole entry): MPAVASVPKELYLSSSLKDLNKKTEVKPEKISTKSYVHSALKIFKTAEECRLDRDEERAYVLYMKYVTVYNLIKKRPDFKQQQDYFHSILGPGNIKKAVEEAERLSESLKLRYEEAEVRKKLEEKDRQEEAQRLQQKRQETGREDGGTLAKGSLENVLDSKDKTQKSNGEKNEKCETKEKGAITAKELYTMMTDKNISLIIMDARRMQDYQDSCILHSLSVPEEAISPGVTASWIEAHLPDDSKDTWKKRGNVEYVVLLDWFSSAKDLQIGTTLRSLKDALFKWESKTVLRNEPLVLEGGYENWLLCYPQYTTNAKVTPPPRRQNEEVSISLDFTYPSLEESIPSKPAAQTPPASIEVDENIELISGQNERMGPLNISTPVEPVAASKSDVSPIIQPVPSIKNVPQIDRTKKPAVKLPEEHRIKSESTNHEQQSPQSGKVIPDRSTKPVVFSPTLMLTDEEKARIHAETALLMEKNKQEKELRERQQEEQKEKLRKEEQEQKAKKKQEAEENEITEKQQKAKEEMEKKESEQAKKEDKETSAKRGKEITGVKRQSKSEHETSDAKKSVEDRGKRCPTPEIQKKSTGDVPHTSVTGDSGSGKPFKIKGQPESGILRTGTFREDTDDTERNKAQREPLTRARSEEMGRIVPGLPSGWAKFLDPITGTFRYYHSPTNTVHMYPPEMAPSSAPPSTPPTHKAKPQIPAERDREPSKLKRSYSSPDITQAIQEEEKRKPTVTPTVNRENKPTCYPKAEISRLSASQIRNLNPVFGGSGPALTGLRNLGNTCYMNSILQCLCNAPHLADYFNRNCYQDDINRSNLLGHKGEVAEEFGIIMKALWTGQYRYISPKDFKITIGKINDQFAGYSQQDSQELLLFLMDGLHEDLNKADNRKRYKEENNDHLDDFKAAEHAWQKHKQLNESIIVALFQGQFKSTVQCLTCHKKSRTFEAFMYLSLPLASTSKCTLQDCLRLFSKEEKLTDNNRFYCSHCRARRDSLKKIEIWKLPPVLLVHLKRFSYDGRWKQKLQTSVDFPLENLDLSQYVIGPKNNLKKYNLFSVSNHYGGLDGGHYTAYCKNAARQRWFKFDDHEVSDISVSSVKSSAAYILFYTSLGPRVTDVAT
Method in brief: as §1

Measured: log2 ratio of Biotin-Ahx-Ub-VS probe labelling

Chain of USP46 (P62068 whole entry): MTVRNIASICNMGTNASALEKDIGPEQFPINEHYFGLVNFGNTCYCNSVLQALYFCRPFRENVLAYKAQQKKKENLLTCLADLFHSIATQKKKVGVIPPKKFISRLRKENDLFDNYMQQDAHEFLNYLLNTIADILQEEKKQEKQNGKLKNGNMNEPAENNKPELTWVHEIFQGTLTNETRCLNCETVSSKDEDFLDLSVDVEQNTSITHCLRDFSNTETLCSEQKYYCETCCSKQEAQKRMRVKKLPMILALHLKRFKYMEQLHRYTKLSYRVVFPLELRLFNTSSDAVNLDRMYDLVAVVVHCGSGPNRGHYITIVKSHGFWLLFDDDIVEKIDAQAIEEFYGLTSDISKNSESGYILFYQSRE
Chain of USP54 (Q70EL1 whole entry): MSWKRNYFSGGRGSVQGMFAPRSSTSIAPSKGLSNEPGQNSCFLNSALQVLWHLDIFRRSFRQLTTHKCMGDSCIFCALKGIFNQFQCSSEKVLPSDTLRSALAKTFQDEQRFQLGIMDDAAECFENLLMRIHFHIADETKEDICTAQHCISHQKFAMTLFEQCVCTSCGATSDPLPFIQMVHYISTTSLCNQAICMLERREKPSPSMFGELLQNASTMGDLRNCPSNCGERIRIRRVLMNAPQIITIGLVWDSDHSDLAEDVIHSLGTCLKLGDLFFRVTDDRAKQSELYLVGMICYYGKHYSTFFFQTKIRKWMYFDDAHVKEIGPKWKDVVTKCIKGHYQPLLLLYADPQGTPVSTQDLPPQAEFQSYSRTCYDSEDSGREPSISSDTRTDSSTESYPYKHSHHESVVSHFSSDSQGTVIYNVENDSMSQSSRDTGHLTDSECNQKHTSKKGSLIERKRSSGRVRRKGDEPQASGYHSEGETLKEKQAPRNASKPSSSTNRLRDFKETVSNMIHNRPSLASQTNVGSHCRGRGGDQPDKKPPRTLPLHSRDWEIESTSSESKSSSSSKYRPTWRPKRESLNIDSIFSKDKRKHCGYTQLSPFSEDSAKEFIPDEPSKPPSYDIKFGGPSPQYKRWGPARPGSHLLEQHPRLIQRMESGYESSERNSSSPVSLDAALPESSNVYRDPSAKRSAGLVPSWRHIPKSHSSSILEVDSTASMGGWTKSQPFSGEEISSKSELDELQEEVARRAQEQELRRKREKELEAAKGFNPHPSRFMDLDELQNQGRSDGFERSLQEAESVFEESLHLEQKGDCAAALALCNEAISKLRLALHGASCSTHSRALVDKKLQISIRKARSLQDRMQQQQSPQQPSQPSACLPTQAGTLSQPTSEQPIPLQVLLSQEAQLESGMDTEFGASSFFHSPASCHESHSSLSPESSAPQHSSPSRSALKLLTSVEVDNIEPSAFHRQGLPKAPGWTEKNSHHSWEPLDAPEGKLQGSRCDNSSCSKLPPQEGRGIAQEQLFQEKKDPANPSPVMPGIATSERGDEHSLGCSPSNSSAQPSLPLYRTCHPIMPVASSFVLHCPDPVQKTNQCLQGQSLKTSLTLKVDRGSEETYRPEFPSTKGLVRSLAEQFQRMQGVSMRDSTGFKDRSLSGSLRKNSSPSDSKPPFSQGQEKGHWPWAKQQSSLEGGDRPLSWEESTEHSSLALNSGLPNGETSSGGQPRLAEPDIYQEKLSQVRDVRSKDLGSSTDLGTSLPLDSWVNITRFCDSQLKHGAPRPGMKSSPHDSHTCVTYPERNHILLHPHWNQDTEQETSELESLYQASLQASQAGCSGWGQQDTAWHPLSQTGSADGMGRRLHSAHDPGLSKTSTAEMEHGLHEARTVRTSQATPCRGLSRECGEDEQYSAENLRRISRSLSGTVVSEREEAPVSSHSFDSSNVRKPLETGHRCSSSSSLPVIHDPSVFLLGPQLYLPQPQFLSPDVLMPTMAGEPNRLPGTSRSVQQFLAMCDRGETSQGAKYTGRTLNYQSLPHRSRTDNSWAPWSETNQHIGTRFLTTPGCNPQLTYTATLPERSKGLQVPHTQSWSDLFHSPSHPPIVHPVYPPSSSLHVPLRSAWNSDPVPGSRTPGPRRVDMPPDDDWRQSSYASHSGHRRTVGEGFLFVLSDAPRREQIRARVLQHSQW
Chain of USP7 (Q93009 whole entry, looked up): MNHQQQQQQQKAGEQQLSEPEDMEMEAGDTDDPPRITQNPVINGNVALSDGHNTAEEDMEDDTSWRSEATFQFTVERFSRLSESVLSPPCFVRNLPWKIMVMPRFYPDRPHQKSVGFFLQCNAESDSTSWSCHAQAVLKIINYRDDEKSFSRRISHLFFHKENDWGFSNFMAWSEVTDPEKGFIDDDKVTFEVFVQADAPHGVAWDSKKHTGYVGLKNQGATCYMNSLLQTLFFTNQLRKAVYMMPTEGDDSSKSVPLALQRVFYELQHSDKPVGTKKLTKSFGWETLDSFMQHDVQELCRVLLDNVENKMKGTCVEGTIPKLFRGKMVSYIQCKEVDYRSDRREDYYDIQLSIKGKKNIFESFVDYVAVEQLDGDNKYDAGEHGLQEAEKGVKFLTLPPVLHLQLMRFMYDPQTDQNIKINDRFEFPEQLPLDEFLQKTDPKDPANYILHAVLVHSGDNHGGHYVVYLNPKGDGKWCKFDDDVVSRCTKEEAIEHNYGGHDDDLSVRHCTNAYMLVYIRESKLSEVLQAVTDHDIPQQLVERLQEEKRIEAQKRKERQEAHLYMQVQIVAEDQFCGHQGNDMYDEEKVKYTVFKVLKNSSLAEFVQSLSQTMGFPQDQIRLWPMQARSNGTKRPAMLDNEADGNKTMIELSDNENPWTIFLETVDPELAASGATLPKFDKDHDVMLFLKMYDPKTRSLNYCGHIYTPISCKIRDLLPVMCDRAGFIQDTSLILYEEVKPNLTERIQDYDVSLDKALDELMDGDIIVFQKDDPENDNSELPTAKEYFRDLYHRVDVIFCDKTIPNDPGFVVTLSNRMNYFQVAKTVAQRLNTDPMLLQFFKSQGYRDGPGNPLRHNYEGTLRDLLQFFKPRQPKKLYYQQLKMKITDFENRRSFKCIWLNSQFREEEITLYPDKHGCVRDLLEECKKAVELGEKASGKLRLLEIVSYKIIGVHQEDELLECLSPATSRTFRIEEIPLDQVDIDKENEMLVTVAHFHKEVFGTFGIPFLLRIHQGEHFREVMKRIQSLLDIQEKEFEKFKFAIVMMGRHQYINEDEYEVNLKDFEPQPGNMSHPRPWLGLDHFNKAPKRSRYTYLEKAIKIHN

Cc1nc(-c2cccc(NC(=O)CCl)c2)cs1
inactive: USP42 0.339 | USP46 -0.382 | USP47 -0.123 | USP48 -0.43 | USP5 -0.284 | USP54 0.0451 | USP7 -0.163 | USP8 -0.282
